PubChem BioAssay (NCATS)
Inconclusive results are not listed. The source made the active and inactive calls. The call rests on the fitted dose curve; in most records, active means well fitted curve in the direction sought with a large enough effect; inconclusive means small, poorly fitted or top-dose-only effect, or another doubt; inactive means no such curve, though single readings can be large or run the other way. Non-standard residues stand in square brackets, D forms with d. Residues, ends and D or L forms follow the SMILES beside them. Peptide text beside a SMILES is read from it. *: point of attachment. Sta = CC(C)C[C@H](N)[C@@H](O)CC(=O)O; Isovaleryl = CC(C)CC(=O)*

What follows are compounds tested against Protein phosphatase 1D (Homo sapiens) (UniProt O15297) (assay: Rhodamine-PBP qHTS Assay for Modulators of WT P53-Induced Phosphatase 1 (WIP1) (AID 1347425)). Conditions: recombinant WIP1, Rhodamine-PBP phosphate fluorescence, real-time; series mostly up to 57.5 µM.
Source text: Assay Provider (PI): Nathan Coussens Ph.D.
National Center for Advancing Translational Sciences (NCATS), Rockville, MD
National Institute of Health (NIH), Bethesda, Maryland
WT P53-Induced Phosphatase 1 (WIP1) is a member of the magnesium-dependent serine/threonine protein phosphatase (PPM) family and is induced by P53 in response to DNA damage. In several human cancers, the WIP1 protein is overexpressed, which is generally associated with a worse prognosis. Although WIP1 is an attractive therapeutic target, no potent, selective, and bioactive small-molecule modulator with favorable pharmacokinetics has been reported. Phosphatase enzymes are among the most challenging targets for small molecules because of the difficulty of achieving both modulator selectivity and bioavailability. Another major obstacle has been the availability of robust and physiologically relevant phosphatase assays that are suitable for high-throughput screening.
Here, we describe two orthogonal biochemical WIP1 activity assays that utilize phosphopeptides from native WIP1 substrates. We optimized a RapidFire MS assay to quantify the enzymatically dephosphorylated peptide reaction product in a 384-well format. Additionally, a redshifted Rhodamine-PBP fluorescence assay was optimized in a 1,536-well format to enable real-time WIP1 activity measurements through the detection of the orthogonal reaction product, Pi. We validated these two optimized assays by quantitative high-throughput screening against the National Center for Advancing Translational Sciences (NCATS) Pharmaceutical Collection and used secondary assays to confirm and evaluate inhibitors identified in the primary screen.
SEQUENCE No. (e.g., 1, 2, 3, etc.); […] (e.g., Cells, Incubation, Reagent, etc.); VALUE; DESCRIPTION
1; Reagent; 3 uL; WIP1 (6.7 nM), Rh-PBP (13.3 uM), columns 1-48
3; Library Compounds; 23 nL; NCATS Pharmaceutical Collection, column 5-48
4; Control Compounds; DMSO in column 2, GSK2830371 (57.5 uM, final) in 3-fold serial dilutions in column 3, GSK2830371 (1.15 uM, final) in column 4
5; Time; 1 hr; incubation
6; Detection; fluorescence (f0); ViewLux, excitation filter = 525 nm, emission filter = 598 nm
7; Reagent; 1 uL; VEPP-pS-QETFS (40 uM), columns 2-48
8; Detection; fluorescence (f1); ViewLux, excitation filter = 525 nm, emission filter = 598 nm
NOTES (numbers refer to sequence above)
1 & 2; Black medium binding Greiner 1536-well plates (# 789176-F); assay buffer: 50 mM Tris-HCl pH 7.5, 30 mM MgCl2, 1mM TCEP, 0.1 mM EGTA, 75 ug/mL BSA; dispensed with a BioRaptr liquid handler (Beckman Coulter).
3 & 4; Kalypsys pintool (equipped with 1536 pinhead, Wako USA) transfer. Tip wash sequence: DMSO, methanol, 3 sec vacuum dry.
5; Room temperature incubation.
7; VEPPL-pS-QETFS in assay buffer dispensed with a BioRaptr; final reaction conditions: 5 nM WIP1, 10 uM VEPPL-pS-QETFS, 10 uM Rh-PBP, 50 mM Tris-HCl pH 7.5, 30 mM MgCl2, 1 mM TCEP, 0.1 mM EGTA, 75 ug/mL BSA.
8; Measurement taken at 1 min intervals for 11 min. Delta readout = f1 - f0.

Sequence of Protein phosphatase 1D (Homo sapiens) (O15297 whole entry, looked up): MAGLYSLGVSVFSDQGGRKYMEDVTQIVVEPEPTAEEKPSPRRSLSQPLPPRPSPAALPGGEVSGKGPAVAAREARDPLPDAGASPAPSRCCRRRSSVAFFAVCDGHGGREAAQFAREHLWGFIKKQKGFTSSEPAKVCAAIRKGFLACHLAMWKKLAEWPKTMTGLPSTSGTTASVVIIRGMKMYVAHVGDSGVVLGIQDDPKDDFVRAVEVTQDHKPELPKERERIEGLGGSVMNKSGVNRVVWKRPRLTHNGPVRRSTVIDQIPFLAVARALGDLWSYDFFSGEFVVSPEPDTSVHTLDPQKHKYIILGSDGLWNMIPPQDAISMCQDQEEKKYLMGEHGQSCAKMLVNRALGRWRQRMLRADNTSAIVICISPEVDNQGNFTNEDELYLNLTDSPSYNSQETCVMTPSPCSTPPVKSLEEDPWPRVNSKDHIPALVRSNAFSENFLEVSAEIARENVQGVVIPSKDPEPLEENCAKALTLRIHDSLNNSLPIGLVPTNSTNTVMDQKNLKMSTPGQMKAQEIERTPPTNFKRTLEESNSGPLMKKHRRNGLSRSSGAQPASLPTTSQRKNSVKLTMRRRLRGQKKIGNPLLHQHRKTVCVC

Row | Structure (SMILES) | outcome
1 | COc1cc2c(N3CCN(C(=O)Nc4ccc(OC(C)C)cc4)CC3)ncnc2cc1OCCCN1CCCCC1 | inactive
2 | COC(=O)C1=C(C)NC(C)=C(C(=O)OC(C)C)C1c1cccc2nonc12 (stereo not given) | inactive
3 | COCCCOc1ccnc(CS(=O)c2nc3ccccc3[nH]2)c1C (stereo not given) | inactive
4 | CC(C)[C@H](N)C(=O)OCCOCn1cnc2c(=O)[nH]c(N)nc21 | inactive
5 | CNC[C@H](O)c1ccc(O)c(O)c1 | inactive
6 | O=C(O)c1cccc(-c2noc(-c3ccccc3F)n2)c1 | inactive
7 | CCC[C@@H]1C[C@@H](C(=O)N[C@@H]([C@H]2O[C@H](SC)[C@H](O)[C@@H](O)[C@H]2O)[C@@H](C)O)N(C)C1 | inactive
8 | COc1cc2nc(N3CCN(C(=O)C4CCCO4)CC3)nc(N)c2cc1OC (stereo not given) | inactive
9 | Cc1ccc(Nc2nccc(N(C)c3ccc4c(C)n(C)nc4c3)n2)cc1S(N)(=O)=O | inactive
10 | CC(=O)Nc1ccc(O)cc1 | inactive
11 | Nc1ncn([C@H]2C[C@H](O)[C@@H](CO)O2)c(=O)n1 | inactive
12 | COc1ccc2cc([C@H](C)C(=O)O)ccc2c1 | inactive
13 | COC(=O)[C@H](Cc1ccccc1)NC(=O)[C@@H](N)CC(=O)O (H-Asp-Phe-OMe) | inactive
14 | Cc1ncc([N+](=O)[O-])n1CC(C)O (stereo not given) | inactive
15 | Cn1c(NCCN(CCO)CCCc2ccc([N+](=O)[O-])cc2)cc(=O)n(C)c1=O | inactive
16 | COC1=C(OC)C(=O)C(CCCCCCCCCCO)=C(C)C1=O | inactive
17 | CC(C)CC(=O)N[C@H](C(=O)N[C@H](C(=O)N[C@@H](CC(C)C)[C@@H](O)CC(=O)N[C@@H](C)C(=O)N[C@@H](CC(C)C)[C@@H](O)CC(=O)O)C(C)C)C(C)C (Isovaleryl-VV[Sta]A[Sta]-OH) | inactive
18 | NS(=O)(=O)c1cc(C(=O)O)c(NCc2ccco2)cc1Cl | inactive
19 | Nc1ccc(S(N)(=O)=O)cc1 | inactive
20 | Cc1cc(=O)c2c(O)c3c(O)cc(=O)c4c3c3c(cc(O)c1c23)C(C)(C)C=4O | inactive

Row | Structure (SMILES) | outcome
21 | O=C(O)c1cn(-c2ccc(F)cc2)c2cc(N3CCNCC3)c(F)cc2c1=O | inactive
22 | Cc1cccc(C)c1OCC(=O)N[C@@H](Cc1ccccc1)[C@@H](O)C[C@H](Cc1ccccc1)NC(=O)[C@H](C(C)C)N1CCCNC1=O | inactive
23 | CCCCc1ccc2nc(NC(=O)OC)[nH]c2c1 | inactive
24 | CCN(CC)CCOc1ccc(Cc2ccccc2)cc1 | inactive
25 | CCOC(=O)c1c(C)n(C)c2ccc(O)cc12 | inactive
26 | O=C1CCc2ccc(OCCCCN3CCN(c4cccc(Cl)c4Cl)CC3)cc2N1 | inactive
27 | O=C(O)CCNC(=O)c1ccc(N=Nc2ccc(O)c(C(=O)O)c2)cc1 | inactive
28 | Cc1ccc(C)c(OCCCC(C)(C)C(=O)O)c1 | inactive
29 | Oc1ccc(OCc2ccccc2)cc1 | inactive
30 | O=C(NCC1CCCCN1)c1cc(OCC(F)(F)F)ccc1OCC(F)(F)F (stereo not given) | inactive
31 | Cc1cc(C2CCCCC2)n(O)c(=O)c1 | inactive
32 | CCCCC(CC)COC(=O)C(C#N)=C(c1ccccc1)c1ccccc1 (stereo not given) | inactive
33 | CCCc1cc(=O)[nH]c(=S)[nH]1 | inactive
34 | CCCOc1ccc2nc(NC(=O)OC)[nH]c2c1 | inactive
35 | Cc1ccc(C(=O)c2cc(O)c(O)c([N+](=O)[O-])c2)cc1 | inactive
36 | CCCS(=O)c1ccc2nc(NC(=O)OC)[nH]c2c1 (stereo not given) | inactive
37 | Cc1cc2c(s1)Nc1ccccc1N=C2N1CCN(C)CC1 | inactive
38 | N[C@@H](Cc1cc(I)c(Oc2cc(I)c(O)c(I)c2)c(I)c1)C(=O)O | inactive
39 | CS(=O)(=O)OCCCCOS(C)(=O)=O | inactive
40 | COC(=O)C1=C(C)NC(C)=C(C(=O)OCCCN2CCC(c3ccccc3)(c3ccccc3)CC2)C1c1cccc([N+](=O)[O-])c1 (stereo not given) | inactive
